Assay results published in PubChem BioAssay (Tox21).
Where “and” joins values, the source holds several entries; their conditions need not be identical. Identical values can stand only once. Records with an inconclusive call do not appear. A call without a number means that no potency is given here. Some compounds were tested as several samples or in several runs, with calls that do not always agree. Calls of active or inactive are those of the source. Calls follow the shape of the dose curve; as a rule, active = well fitted cell-killing curve with a large enough effect in the repeat runs; inconclusive = weak or mixed curves, or effect the other way; inactive = flat fitted curve, though single readings scatter. Starred links: 1 amine or outer side, 2 acyl side, 3 side chain; linkers in the order of their positions; H or OH if unused. Positions of bridges follow the written chain, without caps; N, C: chain ends. Non-standard residues stand in square brackets, D forms with d. Residues, ends and D or L forms follow the SMILES beside them. Chains are numbered I, II in the order given. Actinocin(9to1) = Cc1c2oc3c(C)ccc(C(=O)[*:1])c3nc-2c(C(=O)[*:2])c(N)c1=O; NMeV = CN[C@H](C(=O)O)C(C)C; Sar = CNCC(=O)O

Experiment: qHTS assay to identify small molecule agonists of the sonic hedgehog signaling (Shh) pathway - cell viability counter screen (AID 1259366); also: nearly all actives have a fitted effect of over 50% in size
Conditions: NIH/3T3 Gli1-Luc viability, CellTiter-Fluor, 24 h; series mostly up to 92.4 µM
From the text: National Center for Advancing Translational Sciences [NCATS]
NIH Chemical Genomics Center [NCGC]
U.S. Environmental Protection Agency [EPA]
National Institutes of Environmental Health Sciences [NIEHS]
National Toxicology Program [NTP]
U.S. Food and Drug Administration [FDA]
The sonic hedgehog (Shh) pathway is essential for normal embryonic development. Dysregulation of the Shh pathway can cause severe developmental defects in organs. Therefore chemicals that interfere with the pathway are potential developmental toxicants. A cell line designated 3T3Gli1-Luc (DMB/OARSA/CFSAN/FDA, Laurel, MD), a NIH/3T3 derived clone containing stably integrated Gli1-Luc reporter is used to detect chemical interference of the Shh pathway, by changes in the expression of the firefly Luc gene under the control of the Gli1 transcriptional response element. This cell line was used to screen Tox21 libraries for identifying and prioritizing the potential developmental toxicants that interfere Shh pathway. The cytotoxicity of the compounds was tested in parallel by measuring the cell viability using CellTiter-Fluor assay system (Promega, Madison, WI) in the same wells.
Tox21 Assay Protocol Summary:
3T3 Gli1-Luc cells were dispensed at 2,000 per well in 5uL of culture medium into white solid bottom 1536-well plates (Greiner Bio-One, Monroe, NC) using a Multidrop Combi (Thermo Scientific, Waltham, MA) dispenser. The assay plates were incubated at 37 C and 5% CO2 for 4hr, and then 23nL of compounds dissolved in DMSO and positive control were transferred using a Pintool station (Wako, San Diego, CA). The assay plates were incubated at 37C and 5% CO2 for 24hr. For viability read, after 23hr of compound treatment, 1uL of CellTiter-Fluor reagent (Promega Corporation, Madison, WI) was added to each well of the assay plates using Flying Reagent Dispenser (FRD, Aurora Discovery, San Diego, CA) and incubated the assay plates at 37C for 1hr. The fluorescence signal was quantified using a ViewLux plate reader (Perkin Elmer, Shelton, CT).
Potency is read from the fitted curve at half-maximal effect.

Row | Compound | Potency
1 | O=C(O)c1cn(-c2ccc(F)cc2)c2cc(N3CCNCC3)c(F)cc2c1=O | inactive
2 | c1cnc2cc3c(cc2n1)C1CNCC3C1 | inactive
3 | CC(=O)Nc1ccc(C(=O)CCl)cc1 | 21.7 µM (active)
4 | CCn1cc(C(=O)O)c(=O)c2cc(F)c(N3CCNC(C)C3)c(F)c21 (stereo not given) | inactive
5 | CCCCCCC(O)CCCCCCCCCCC(=O)O (stereo not given) | inactive
6 | Oc1c(Cl)cc(Cl)c(Cl)c1Cc1c(O)c(Cl)cc(Cl)c1Cl | 30.5 µM (active) and inactive
7 | CC(COc1ccccc1)N(CCCl)Cc1ccccc1 (stereo not given) | inactive
8 | CC(C)(C)c1ccccc1 | inactive
9 | OCCN1CCNCC1 | inactive
10 | c1cc(C(c2ccc(OCC3CO3)cc2)C(c2ccc(OCC3CO3)cc2)c2ccc(OCC3CO3)cc2)ccc1OCC1CO1 (stereo not given) | inactive
11 | CC(C)(C)c1cc(C(C)(C)C)c(O)c(C(C)(C)C)c1 | inactive
12 | CCN1CCCC1CNC(=O)c1cc(S(=O)(=O)CC)c(N)cc1OC (stereo not given) | inactive
13 | CN(C)c1ccc(C(=C2C=CC(=[N+](C)C)C=C2)c2ccccc2)cc1 | 4.73 µM (active) [middle of 4 runs]
14 | CCOc1ccccc1C(N)=O | inactive
15 | CC1=C(C=O)C(C)(C)CC=C1 | inactive
16 | COc1nc(C)nc(Cl)c1NC1=NCCN1 | inactive
17 | Cc1cccc2n[nH]nc12 | inactive
18 | C=C(C)C1CC=C(C)C(OC(C)=O)C1 (stereo not given) | inactive
19 | CC(C)CCOCc1ccccc1 | inactive
20 | Cc1ccc(-c2cc(C(F)(F)F)nn2-c2ccc(S(N)(=O)=O)cc2)cc1 | 60.9 µM (active) and 61.1 µM (active) and inactive

Row | Compound | Potency
21 | CC[C@]1(O)C[C@@H]2CN(CCc3c([nH]c4ccccc34)[C@@](C(=O)OC)(c3cc4c(cc3OC)N(C)[C@H]3[C@@](O)(C(=O)OC)[C@H](OC(C)=O)[C@]5(CC)C=CCN6CC[C@]43[C@@H]65)C2)C1 | 11.9 µM (active)
22 | O=C(O)Cn1cnnn1 | inactive
23 | C/C=C/c1ccc(OCC)c(O)c1 | inactive
24 | Cc1c2oc3c(C)ccc(C(=O)N[C@@H]4C(=O)N[C@H](C(C)C)C(=O)N5CCC[C@H]5C(=O)N(C)CC(=O)N(C)[C@@H](C(C)C)C(=O)O[C@@H]4C)c3nc-2c(C(=O)N[C@@H]2C(=O)N[C@H](C(C)C)C(=O)N3CCC[C@H]3C(=O)N(C)CC(=O)N(C)[C@@H](C(C)C)C(=O)O[C@@H]2C)c(N)c1=O (I: T[dV]P[Sar][NMeV] / II: T[dV]P[Sar][NMeV]; ester I:1-I:C, II:1-II:C; linker I:N-II:N via Actinocin(9to1)) | 42.1 nM (active) and 168 nM (active)
25 | Cc1occc(=O)c1OC(=O)C(C)C | inactive
26 | CO[Si](OC)(OC)c1ccccc1 | inactive
27 | CC(C)CCOC(=O)c1ccc(N(C)C)cc1 | inactive
28 | C=C(C)C(=O)O | inactive
29 | Cc1ccnc2c1NC(=O)c1cccnc1N2C1CC1 | inactive
30 | CCCCC/C=C/CC1CC(=O)OC1=O (stereo not given) | inactive
31 | Cc1cc(Cc2cc(C)cc(C(C)(C)C)c2O)c(O)c(C(C)(C)C)c1 | 43.5 µM (active)
32 | CC(C)(C)NCC(O)COc1ccccc1OCC1CCCO1 (stereo not given) | inactive
33 | CC(C)(O)CCC(C)(C)O | inactive
34 | O=C(O)c1cc(Cl)cc(Cl)c1 | inactive
35 | CC(=O)CC(=O)Nc1ccc2[nH]c(=O)[nH]c2c1 | inactive
36 | CCC(=O)/C=C/C1C(C)=CCCC1(C)C (stereo not given) | inactive
37 | CCCCN(CCO)CCCC | inactive
38 | O=C(OCc1ccccc1)c1ccc(O)cc1 | inactive
39 | O=C1CC2(CCCC2)CC(=O)N1CCCCN1CCN(c2ncccn2)CC1 | inactive
40 | CNC1(C)C2CCC(C2)C1(C)C (stereo not given) | inactive
